Values joined by “and” are separate entries in the source; they are usually repeats but may differ in a detail not shown here. Equal entries are not always repeated. Unmarked numbers belong to inactive results. Results filed as inconclusive are left out. Where a call stands in place of a potency, no number is given. Active and inactive are the calls of the source. Unless noted, calls come from the whole dose curve; as a rule, active = well fitted curve in the direction sought with a large enough effect; inconclusive = small, poorly fitted or top-dose-only effect, or another doubt; inactive = no such curve, though single readings can be large; an effect the other way counts as inactive or inconclusive.
What was measured:
[1] = target: Guanine nucleotide-binding protein G(i) subunit alpha-1 (Homo sapiens) (UniProt P63096); experiment: qHTS Assay for Inhibitors of RGS12 GoLoco Motif Activity (Green Fluorophore) (AID 879);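 note: negative values mean loss of peptide binding seen as reduced polarization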
Guanine nucleotide-binding protein G(i) subunit alpha-1 (Homo sapiens), sequence (P63096 whole entry, looked up): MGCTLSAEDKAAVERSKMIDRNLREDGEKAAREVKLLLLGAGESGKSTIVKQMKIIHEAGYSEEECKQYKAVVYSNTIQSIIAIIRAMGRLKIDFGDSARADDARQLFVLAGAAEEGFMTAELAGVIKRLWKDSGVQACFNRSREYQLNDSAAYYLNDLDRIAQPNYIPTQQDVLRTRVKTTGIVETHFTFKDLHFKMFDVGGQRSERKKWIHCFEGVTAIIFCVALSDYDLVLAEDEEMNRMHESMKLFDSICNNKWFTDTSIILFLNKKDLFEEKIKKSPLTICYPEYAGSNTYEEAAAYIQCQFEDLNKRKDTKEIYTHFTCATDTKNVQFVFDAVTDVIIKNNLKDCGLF
Method in brief: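 A drop in FITC polarization marked displacement of the FITC-tagged RGS12 GoLoco peptide (10 nM) from Gαi1 (50 nM). Compounds were incubated 10 min at room temperature in Tris pH 7.5 buffer containing 150 mM NaCl, 0.1 mM GDP and 0.05% NP40; unlabeled peptide titration served as control.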

[2] = target: Cytochrome P450 3A4 (Homo sapiens) (UniProt P08684); experiment: qHTS Assay for Inhibitors and Substrates of Cytochrome P450 3A4 (AID 884); note: series mostly up to about 57 µM; nearly all actives have a fitted effect of over 50% in size
Cytochrome P450 3A4 (Homo sapiens), sequence (P08684 whole entry, looked up): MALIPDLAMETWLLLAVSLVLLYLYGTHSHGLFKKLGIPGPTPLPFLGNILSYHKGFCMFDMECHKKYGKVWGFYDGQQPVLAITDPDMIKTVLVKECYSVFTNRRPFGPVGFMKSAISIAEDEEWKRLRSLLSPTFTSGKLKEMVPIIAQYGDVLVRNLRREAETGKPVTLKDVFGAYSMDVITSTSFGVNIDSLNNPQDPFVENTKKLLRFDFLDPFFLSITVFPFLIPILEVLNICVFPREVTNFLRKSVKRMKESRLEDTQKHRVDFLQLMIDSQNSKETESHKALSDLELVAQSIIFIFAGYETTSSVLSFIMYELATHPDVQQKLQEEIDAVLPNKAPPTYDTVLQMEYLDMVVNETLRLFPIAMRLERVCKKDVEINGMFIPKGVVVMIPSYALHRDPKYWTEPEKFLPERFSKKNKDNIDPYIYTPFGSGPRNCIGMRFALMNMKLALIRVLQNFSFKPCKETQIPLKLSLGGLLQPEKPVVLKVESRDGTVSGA
Method in brief: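 Luminescent readout of luciferin produced by CYP3A4 (20 nM) dealkylation of Luciferin-PPXE, 25 uM (its KM). NADPH-driven reaction ran 60 min at RT after 10 min compound preincubation; data scaled to 57 uM ketoconazole as 100% inhibition.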

[3] = Confirmation and Secondary Assay for Modulators of Hemoglobin Beta Chain Splicing at IVS2 654 locus (AID 910);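 note: HeLa cells stably carrying EGFP split by mutant beta-globin IVS2-654 intron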
Method in brief: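 HeLa cells stably expressing EGFP interrupted by β-globin IVS2-654 intron, seeded overnight in Opti-MEM/2% FCS, then treated 2 days at 37 °C. Restored splicing read as total peak GFP intensity per well by laser scanning cytometry (488 nm excitation, 500–520 nm emission); 500 nM antisense PNA as control.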

[4] = Confirmation and Secondary Assay for Modulators of Hemoglobin Beta Chain Splicing at IVS2 705 locus (AID 930);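 note: HeLa cells stably expressing the EGFP-705 splicing reporter; GFP fluorescence per well restored by corrected splicing of the IVS2-705 intron in EGFP; series mostly up to about 46 µM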
Method in brief: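 Stable HeLa line with EGFP disrupted by mutant beta-globin intron 2 (705). Overnight attachment, then 2 days of compound at 37C, 5% CO2. Signal: peak GFP intensity summed over objects 5-250 µm.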

[5] = target: Muscarinic acetylcholine receptor M1 (Rattus norvegicus) (UniProt P08482); experiment: qHTS Assay for Antagonists of Acetylcholine Muscarinic M1 Receptor: Kinetic Measurement of Intracellular Calcium Response (AID 943); note: nearly all actives have a fitted effect of over 75% in size; note: potency is the fitted concentration of half-maximal effect
Muscarinic acetylcholine receptor M1 (Rattus norvegicus), sequence (P08482 whole entry, looked up): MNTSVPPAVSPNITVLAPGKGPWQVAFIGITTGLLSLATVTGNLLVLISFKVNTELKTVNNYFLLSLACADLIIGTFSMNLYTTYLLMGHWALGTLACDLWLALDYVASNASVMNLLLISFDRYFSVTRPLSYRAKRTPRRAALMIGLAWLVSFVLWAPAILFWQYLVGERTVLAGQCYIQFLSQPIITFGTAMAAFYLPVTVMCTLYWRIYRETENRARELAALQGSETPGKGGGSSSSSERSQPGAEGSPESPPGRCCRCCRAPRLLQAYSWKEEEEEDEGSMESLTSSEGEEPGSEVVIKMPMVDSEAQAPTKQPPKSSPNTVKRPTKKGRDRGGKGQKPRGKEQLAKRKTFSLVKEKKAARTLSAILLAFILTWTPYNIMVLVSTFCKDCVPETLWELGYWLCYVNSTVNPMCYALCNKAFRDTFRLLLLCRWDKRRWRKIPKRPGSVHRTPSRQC
Method in brief: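 Read-out: peak over basal Fluo-4 fluorescence, kinetic at 1 Hz for 4 min after EC80 carbachol (100 nM final). Rat M1-CHO cells, dye loaded 1 h at 37C, compound added 10 min before agonist.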

[6] = target: Muscarinic acetylcholine receptor M1 (Rattus norvegicus) (UniProt P08482); experiment: qHTS Assay for Antagonists of Acetylcholine Muscarinic M1 Receptor: Measurement of IP-One Response (AID 944); note: nearly all actives have a fitted effect of over 75% in size; note: potency is the fitted concentration of half-maximal effect
Method in brief: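 Read-out: HTRF competition between d2-IP1 and Eu-cryptate anti-IP1 antibody, emission 620 and 665 nm. Stimulus was carbachol, EC80 (200 nM), for 30 min in M1-CHO cells (rat receptor), after 10 min compound pre-treatment.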

[7] = target: Pyruvate kinase (Leishmania mexicana) (UniProt Q27686); experiment: qHTS Validation Assay for Inhibitors of Leishmania Mexicana Pyruvate Kinase (AID 945)
Pyruvate kinase (Leishmania mexicana), sequence (Q27686 2-499 E452W): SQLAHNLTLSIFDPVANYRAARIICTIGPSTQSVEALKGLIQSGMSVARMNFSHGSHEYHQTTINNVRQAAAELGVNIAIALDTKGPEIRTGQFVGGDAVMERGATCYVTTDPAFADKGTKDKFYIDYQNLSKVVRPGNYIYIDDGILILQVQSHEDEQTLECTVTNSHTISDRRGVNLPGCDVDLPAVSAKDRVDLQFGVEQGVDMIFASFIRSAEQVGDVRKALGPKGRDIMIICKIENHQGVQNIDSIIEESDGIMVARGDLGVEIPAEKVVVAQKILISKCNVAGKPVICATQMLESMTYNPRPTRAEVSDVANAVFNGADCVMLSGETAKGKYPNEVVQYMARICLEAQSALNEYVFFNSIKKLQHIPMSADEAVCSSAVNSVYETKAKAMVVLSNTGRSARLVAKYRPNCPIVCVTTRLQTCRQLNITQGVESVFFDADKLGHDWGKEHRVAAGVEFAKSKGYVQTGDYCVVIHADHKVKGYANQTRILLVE
Method in brief: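 Mutant LmPYK (E451W), 0.2 nM, plus 0.5 mM PEP and 0.1 mM ADP in 50 mM imidazole pH 7.2 containing 0.01% Tween 20 and 0.05% BSA. Incubated 1 h at room temperature; luminescence via PKLight, normalized to DMSO.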

[8] = target: Cytochrome P450 2C9 (Homo sapiens) (UniProt P11712); experiment: qHTS Assay for Inhibitors and Substrates of Cytochrome P450 2C9 (AID 883); note: nearly all actives have a fitted effect of over 60% in size
Cytochrome P450 2C9 (Homo sapiens), sequence (P11712 whole entry, looked up): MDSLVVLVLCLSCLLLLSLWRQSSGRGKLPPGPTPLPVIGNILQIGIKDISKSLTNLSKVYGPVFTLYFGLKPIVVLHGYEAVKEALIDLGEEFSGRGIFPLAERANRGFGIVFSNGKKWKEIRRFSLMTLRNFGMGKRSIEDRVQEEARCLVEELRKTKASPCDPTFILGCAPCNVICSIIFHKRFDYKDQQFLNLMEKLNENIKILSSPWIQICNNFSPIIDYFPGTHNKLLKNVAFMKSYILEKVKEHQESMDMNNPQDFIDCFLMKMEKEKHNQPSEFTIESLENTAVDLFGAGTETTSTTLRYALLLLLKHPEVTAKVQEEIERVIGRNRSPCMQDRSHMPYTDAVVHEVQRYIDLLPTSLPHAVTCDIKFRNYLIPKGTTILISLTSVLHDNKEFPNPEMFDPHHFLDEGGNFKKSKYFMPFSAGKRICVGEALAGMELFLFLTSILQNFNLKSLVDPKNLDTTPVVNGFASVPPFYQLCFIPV
Method in brief: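 10nM CYP2C9 + 100uM Luciferin-H (=KM), 25mM KPO4; cpd 10 min 37C; NADPH regen, 60 min 37C; stop/detect with P450 Glo-Buffer 20 min; luminescence. Norm. to 57uM sulphaphenazole as full inhibition.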

[9] = target: Cytochrome P450 2D6 (Homo sapiens) (UniProt P10635); experiment: qHTS Assay for Inhibitors and Substrates of Cytochrome P450 2D6 (AID 891); note: nearly all actives have a fitted effect of over 60% in size; note: potency is the fitted concentration of half-maximal effect
Cytochrome P450 2D6 (Homo sapiens), sequence (P10635 whole entry, looked up): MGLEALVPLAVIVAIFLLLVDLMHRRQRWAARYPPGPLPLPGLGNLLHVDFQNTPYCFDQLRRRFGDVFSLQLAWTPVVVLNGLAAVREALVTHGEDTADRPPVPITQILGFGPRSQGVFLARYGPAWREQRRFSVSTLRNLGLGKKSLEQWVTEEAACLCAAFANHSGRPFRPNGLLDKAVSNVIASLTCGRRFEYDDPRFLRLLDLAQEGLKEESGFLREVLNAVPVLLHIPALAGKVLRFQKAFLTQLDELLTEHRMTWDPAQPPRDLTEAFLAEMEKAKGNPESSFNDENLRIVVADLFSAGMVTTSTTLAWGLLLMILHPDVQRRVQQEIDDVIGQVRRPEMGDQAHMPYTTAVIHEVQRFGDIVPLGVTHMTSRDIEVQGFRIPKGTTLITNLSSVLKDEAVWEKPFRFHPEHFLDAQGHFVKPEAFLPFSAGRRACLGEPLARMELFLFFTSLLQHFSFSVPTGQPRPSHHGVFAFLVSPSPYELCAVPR
Method in brief: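 Luminescent read-out of luciferin formed by 5 nM human CYP2D6 demethylating 30 uM Luciferin-ME EGE (Km level) over 60 min at room temperature after NADPH regeneration addition. Data normalized to full inhibition by 1.43 uM quinidine.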

[10] = target: Cytochrome P450 2C19 (Homo sapiens) (UniProt P33261); experiment: qHTS Assay for Inhibitors and Substrates of Cytochrome P450 2C19 (AID 899); note: nearly all actives have a fitted effect of over 60% in size
Cytochrome P450 2C19 (Homo sapiens), sequence (P33261 whole entry, looked up): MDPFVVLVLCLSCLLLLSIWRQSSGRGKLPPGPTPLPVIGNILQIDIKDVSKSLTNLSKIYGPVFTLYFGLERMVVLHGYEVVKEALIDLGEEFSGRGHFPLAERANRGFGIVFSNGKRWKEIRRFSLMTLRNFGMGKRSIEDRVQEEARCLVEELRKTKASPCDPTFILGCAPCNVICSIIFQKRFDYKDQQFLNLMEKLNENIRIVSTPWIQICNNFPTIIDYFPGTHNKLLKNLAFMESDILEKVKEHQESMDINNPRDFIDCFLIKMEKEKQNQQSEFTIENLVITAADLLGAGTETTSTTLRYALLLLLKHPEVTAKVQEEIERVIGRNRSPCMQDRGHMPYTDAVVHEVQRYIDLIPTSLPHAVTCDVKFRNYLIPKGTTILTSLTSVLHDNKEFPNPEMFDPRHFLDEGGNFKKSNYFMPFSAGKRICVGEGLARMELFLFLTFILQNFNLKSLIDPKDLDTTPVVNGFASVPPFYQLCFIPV
Method in brief: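 Luminescent read-out of luciferin formed from Luciferin-H EGE (10uM, equal to KM). Enzyme 5nM in 50mM KPO4; compound added, 10 min at 37C, then NADPH regenerating system for 60 min at 37C. Full inhibition defined by 57uM ketoconazole.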

[11] = Cellular Toxicity (caspase-3) N2a (AID 665);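 note: compound exposure lasted 16 h at 37 °C before readout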
Method in brief: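 Luminescent Caspase-Glo 3/7 readout in N2a mouse neuroblastoma cells after 16 h compound exposure at 37 °C. Signal scaled to DMSO (basal) and 10 uM staurosporine (100%). Concentration-response fitted with Hill equation for AC50.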

[12] = Cellular Toxicity (caspase-3) NIH 3T3 (AID 666)
Method in brief: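 NIH 3T3, 1000 cells/well, 5 hr settle then 16 hr compound at 37°C; Caspase-Glo 3/7, 20 min RT, luminescence. DMSO = basal, 100 uM tamoxifen = 100%. Hill-equation AC50, qHTS.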

[13] = Cellular Toxicity (caspase-3) Renal Proximal Tubule (AID 667);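 note: cells exposed to compound for 16 hours at 37 °C before detection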
Method in brief: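 Caspase-Glo 3/7 read-out, rat primary kidney proximal tubule cells. Compound exposure 16 h, 37 °C; detection after 1 h at RT. Activity scaled to DMSO and 10 uM staurosporine.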

[14] = MultiTox-Fluor Cytotoxicity Assay - LYMP1-001 - Dead Cells (AID 946)
Method in brief: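 Cytotoxicity as increased dead-cell protease fluorescence (bis-AAF-R110, 485/520 nm), read 60 min after MultiTox-Fluor reagent. Human lymphoblastoid line exposed 16 h; Hill-fitted AC50, with DMSO as 0% and 15 uM tetraoctylammonium bromide as 100%.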

[15] = MultiTox-Fluor Cytotoxicity Assay - LYMP1-001 - Live Cells (AID 947)
From the text: NIH Chemical Genomics Center [NCGC]
NIH Molecular Libraries Screening Centers Network [MLSCN]
National Institutes of Environmental Health Sciences [NIEHS]
National Toxicology Program [NTP]
We have developed a 1536-well cell-based assay for quantitative high throughput screening (qHTS) against a number of cell lines to determine in vitro cytotoxicity of small molecules. This particular assay uses a human lymphoblastoid cell line (LYMP1-001) purchased from Coriell Institute.
NCGC Assay Protocol Summary:
The MultiTox-Fluor Cytotoxicity Assay (Promega) is a homogeneous method to simultaneously measure the relative number of live and dead cells in culture by detecting changes in cell membrane integrity. There are two fluorogenic peptide substrates in the assay reagent. Viable cells are determined when the cell-permeant substrate (GF-AFC) enters the cell and is cleaved by protease from live cells resulting in liberated fluorophore. This live-cell protease activity restricted to viable cells is proportional to cell number. The dead cells are determined by using fluorogenic cell-impermeant peptide substrate (bis-AAF-R110) which cleaved by dead cell proteases leaking from damaged cell membrane.
Using the MultiTox-Fluor Cytotoxicity Assay, the relative number of live cells was measured in the lymphoblastoid cell line with complete culture medium following compound treatment for 16 hours. The assay was performed in opaque black Kalypsys 1536-well plates. In the screen, tetraoctylammonium bromide was used as positive control. Library compounds were measured for their ability to cause acute toxicity in the cell line, as reflected by a decrease in live cell protease activity, in a concentration-dependent manner. […] AC50 values were determined from concentration-response data modeled with the standard Hill equation.
qHTS protocol for MultiTox-Fluor Cytotoxicity assay
[Step] [Parameter] [Value] [Description]
1. Reagent; 5 uL; 2500 lymphoblastoid cells/well
2. Time; 5 hr; 37 C incubation
4. Controls; 23 nL; Tetraoctylammonium bromide 6.4pM to 92 uM
5. Time; 16 hr; 37 C incubation
6. Reagent; 5 uL; MuliTox-Fluor Assay reagent
7. Time; 60 min; Room Temperature
8. Detection; live-cell fluorescence (Ex/Em=405/510); EnVision plate reader
Keywords: cell viability, cytotoxicity, lymphoblastoid cell line, fluorescence, NTPHTS, NTPHTS_NCGC, NIEHS, EPA, DSSTox, MLSMR, MLSCN, NIH Roadmap, qHTS, NCGC

[16] = Cell Viability - LYMP2-001 (AID 921);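 note: series mostly up to about 92 µM; cells exposed to compound for 24 h at 37 °C; nearly all actives have a fitted effect of over 70% in size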
Method in brief: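 A lymphoblastoid cell line of human origin was treated with library compounds across a concentration series for 24 hours, and viable cell number was estimated from ATP-driven luciferase light output. Hill modeling gave AC50.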

[17] = target: Cytochrome P450 3A4 (Homo sapiens) (UniProt P08684); experiment: qHTS Assay for Activators of Cytochrome P450 3A4 (AID 885); note: nearly all actives have a fitted effect of over 65% in size
Method in brief: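 Luminescent readout of luciferin formed from 25 uM Luciferin-PPXE (KM level) by 20 nM CYP3A4 in 200 mM KPO4, with 60 min NADPH-driven reaction at room temperature after 10 min compound exposure. Ketoconazole (57 uM) defined 100% inhibition.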

[18] = qHTS Assay for Identification of Small Molecule Agonists for Thrombopoietin (TPO) Signaling Pathway (AID 917)
Method in brief: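 Human TPO receptor–transfected Ba/F3 cells (murine, IL-3-dependent) in IL-3-deficient medium; compounds plus TPO at EC50, 26 pM final; 24 hrs, 37 C; GpIIb-luciferase luminescence after 10 min RT detection.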

[19] = qHTS Assay for Identification of Small Molecule Agonists for Hypoxia Response Element Signaling Pathway (AID 914; active = well fitted activation curve with a large enough effect in the signal ratio, with a control signal flat, not every such curve was filed as active; the % refers to the signal ratio); details: ME-180 (cervical carcinoma) HRE-bla reporter, beta-lactamase ratio, CoCl2, 17 h; hits give high values
Method in brief: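 Reporter activity (beta-lactamase, CCF4 460nm/530nm ratio) in HRE-bla ME-180 cells is recorded after 17 h compound exposure with EC50 CoCl2 at 37 degrees Celsius. AC50 values come from titration data.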

[20] = qHTS Assay for Identification of Small Molecule Antagonists for Thrombopoietin (TPO) Signaling Pathway (AID 918); details: TPO-dependent cell signaling reporter, antagonist mode; note: potency is the fitted concentration of half-maximal effect; nearly all actives have a fitted effect of over 60% in size
Method in brief: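 Luminescence read-out: GPIIb-promoter luciferase in Ba/F3 cells carrying human TPO receptor. Compounds added with 26 pM TPO (EC50), 24 hrs, 37 C, 5% CO2; cells deprived of IL-3 overnight beforehand. Inhibition of signal scored.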

SMILES: O=C(O)CCCCCCCC(=O)O
- Potency [1]: inactive
- outcome [2]: inactive
- outcome [3]: inactive
- outcome [4]: inactive
- Potency [5]: inactive
- Potency [6]: inactive
- Potency [7]: inactive

SMILES: Cc1ccc(=O)n(-c2ccccc2)c1
- Potency [1]: inactive
- Potency [8]: inactive
- Potency [9]: inactive
- Potency [10]: inactive
- Potency [5]: inactive
- Potency [6]: inactive
- Potency [7]: inactive

SMILES: Nc1nc(N)c2nc(-c3ccccc3)c(N)nc2n1
- outcome [11]: inactive
- outcome [12]: inactive
- outcome [13]: inactive
- Potency [1]: inactive
- outcome [3]: inactive
- outcome [4]: inactive
- Potency [6]: inactive
- outcome [14]: inactive
- outcome [15]: inactive

SMILES: CCCCOCCOCCOCc1cc2c(cc1CCC)OCO2
- outcome [11]: inactive
- outcome [12]: inactive
- outcome [13]: inactive
- outcome [16]: inactive
- outcome [14]: inactive
- outcome [15]: inactive

SMILES: CN(C(=O)CCCOc1ccc2[nH]c(=O)ccc2c1)C1CCCCC1
- Potency [1]: inactive
- Potency [8]: inactive
- Potency [17]: inactive
- Potency [9]: inactive
- Potency [10]: inactive
- Potency [7]: inactive

SMILES: O=c1[nH]c(=O)n([C@H]2C[C@H](O)[C@@H](CO)O2)cc1Br
- outcome [11]: inactive
- outcome [12]: inactive
- outcome [13]: inactive
- outcome [2]: inactive
- outcome [16]: inactive
- Potency [5]: inactive
- outcome [14]: inactive
- outcome [15]: inactive

SMILES: CCN(CC)CCNC(=O)c1ccc(NC(C)=O)cc1
- Potency [1]: inactive
- outcome [3]: inactive
- outcome [18]: inactive
- outcome [4]: inactive
- Potency [5]: inactive

SMILES: NCCCNCCSP(=O)(O)O
- Potency [1]: inactive

SMILES: CC(=O)Nc1nnc(S(N)(=O)=O)s1
- Potency [1]: inactive
- Potency [8]: inactive
- outcome [2]: inactive
- Potency [9]: inactive
- Potency [10]: inactive
- outcome [3]: inactive
- activation [19]: 10.9% and -10.2% and -6.49%
- outcome [18]: inactive
- outcome [4]: inactive

SMILES: CC(C)[N+](C)(CCOC(=O)C1c2ccccc2Oc2ccccc21)C(C)C
- Potency [1]: inactive
- Potency [9]: 1260 nM (active)
- outcome [3]: inactive
- outcome [4]: inactive
- Potency [5]: 11.2 nM (active)
- Potency [6]: 1 nM (active)

SMILES: Cc1nc2c([nH]1)c(=O)n(C)c(=O)n2Cc1ccco1
- Potency [1]: inactive
- Potency [10]: inactive
- Potency [6]: inactive

SMILES: C[N+](C)(C)CCOC(N)=O
- Potency [1]: inactive
- outcome [2]: inactive
- Potency [10]: inactive
- outcome [3]: inactive
- outcome [18]: inactive
- outcome [4]: inactive
- Potency [7]: inactive

SMILES: COC(=O)[C@H]1[C@H]2C[C@@H]3c4[nH]c5cc(OC)ccc5c4CCN3C[C@H]2C[C@@H](OC(=O)c2cc(OC)c(OC)c(OC)c2)[C@@H]1OC
- outcome [11]: inactive
- outcome [12]: inactive
- outcome [13]: inactive
- Potency [1]: inactive
- Potency [17]: inactive
- Potency [20]: 31600 nM (active)
- outcome [16]: inactive
- Potency [6]: 8910 nM (active)
- Potency [7]: inactive
